PubChem BioAssay (NCI)
This is part of a sample that, as a whole, favours compounds with a hit. Of some 79,000 tested, about 15% had one in any assay. Activity calls are given as the source filed them. No stated cut-off is given here; in the data, active means growth inhibition above about 70%; inactive means the rest.

Columns and labels:
[1] = NCI Yeast Anticancer Drug Screen. Data for the rad50 strain (AID 155);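 further: 0% = growth of vehicle-only cultures of the same strain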; settings: S. cerevisiae rad50 strain growth inhibition; at 50.0 µM; active compounds read high
How it was run: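 Growth of the mutant yeast was measured after compound exposure and referenced to vehicle-treated cultures.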

[2] = NCI Yeast Anticancer Drug Screen. Data for the mec2-1 strain (AID 157); settings: S. cerevisiae mec2-1 strain, at 50.0 µM, active compounds read high
How it was run: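 mec2-1 yeast strain, carrying an alteration in DNA damage repair or cell cycle control, was exposed to compounds; growth inhibition was measured relative to vehicle-treated controls.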

[3] = NCI Yeast Anticancer Drug Screen. Data for the sgs1 mgt1 strain (AID 161);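 further: 0% = growth of cultures given vehicle only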; settings: S. cerevisiae sgs1 mgt1 strain, at 50.0 µM, active compounds read high
How it was run: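 Growth of a repair-deficient yeast mutant was monitored after compound treatment and expressed as inhibition relative to vehicle-treated cultures.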

[4] = NCI Yeast Anticancer Drug Screen. Data for the cln2 rad14 strain (AID 165);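 further: 0% = growth equal to vehicle treated cultures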; settings: S. cerevisiae cln2 rad14 strain, at 50.0 µM, active compounds read high
How it was run: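 Yeast carrying cln2 and rad14 alterations (cell cycle control and DNA damage repair) were exposed to compounds. Growth inhibition was measured against vehicle-treated controls.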

[5] = NCI Yeast Anticancer Drug Screen. Data for the bub3 strain (AID 167); settings: S. cerevisiae bub3 mutant strain, at 50.0 µM, active compounds read high
How it was run: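 Whole-cell yeast assay. The mutant strain was incubated with compounds, and growth inhibition was determined by comparison with vehicle-treated cells.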

[6] = NCI Yeast Anticancer Drug Screen. Data for the mlh1 rad18 strain (AID 175); settings: S. cerevisiae mlh1 rad18 strain growth inhibition; at 50.0 µM; active compounds read high
How it was run: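 Growth inhibition of the yeast strain was measured after compound exposure and expressed relative to vehicle-treated controls. The strain carries defined defects in DNA damage repair.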

Measured: growth inhibition

O=C1C2C3CCC(C3)C2C(=O)C2C3CCC(C3)C12 (stereo unspecified)
inactive: [1] -1.6% | [2] -12.7% | [3] -9.95% | [4] -8.45% | [5] 8.75% | [6] 6.65%

COC(=O)C1C(C(=O)OC)C(C(=O)OC)C1C(=O)OC (stereo unspecified)
inactive: [1] 1.6% | [2] -0.35% | [3] -0.45% | [4] 9.5% | [5] 1.4% | [6] 26.9%

C/C(=N\NC(N)=S)C(CN(CC(C)C)CC(C)C)C(=O)Nc1ccc(C)cc1C (stereo unspecified)
inactive: [1] -18.7% | [2] 6.4% | [3] -7.15% | [4] 16% | [5] -1.15% | [6] -2.75%

CCOc1ccccc1NC(=O)C(=O)C(c1ccccc1)S(=O)(=O)Cc1ccccc1 (stereo unspecified)
inactive: [1] -1% | [2] -12.5% | [3] -10.1% | [4] 5.45% | [5] -7.35% | [6] -1.5%

CC(=O)NC(Cc1ccccc1)/C(C)=N\O (stereo unspecified)
inactive: [1] -3.15% | [2] -2.05% | [3] -2.65% | [4] -15.2% | [5] 5.25% | [6] 4.8%

O=S(=O)(N/N=C/c1ccc(/C=N/NS(=O)(=O)c2ccccc2)cc1)c1ccccc1
inactive: [1] -6.9% | [2] -15.8% | [3] -21.3% | [4] 12.6% | [5] -7.95% | [6] 0.15%

O=C1CN(C(=O)c2ccccc2)C(=S)N1
inactive: [1] 22.5% | [2] 6.7% | [3] 11.7% | [4] -17.9% | [5] 4.75% | [6] 4.5%

Cn1c(=O)c2[nH]c(NCc3ccccc3)nc2n(C)c1=O
inactive: [1] 27.4% | [2] -3.9% | [3] 0.7% | [4] -35.2% | [5] 0.4% | [6] -0.2%

O=C(Nc1ccccc1F)C(c1ccccc1)c1ccccc1
inactive: [1] 14.8% | [2] 8.95% | [3] 3.25% | [4] -1.45% | [5] 11.8% | [6] 4%

Clc1nc(N2CCOCC2)c2[nH]cnc2n1
inactive: [1] -5.9% | [2] 5.7% | [3] 3.9% | [4] -6.1% | [5] 8.8% | [6] 6.25%

CSc1nnc(N(C(C)C)C(C)C)c2nc[nH]c12
inactive: [1] 9.65% | [2] 11.8% | [3] 16.1% | [4] 47.5% | [5] 14.7% | [6] 4.2%

COCCNc1ccc([N+](=O)[O-])cc1[N+](=O)[O-]
inactive: [1] 1.85% | [2] -1.85% | [3] -3.75% | [4] -26.9% | [5] -8.65% | [6] 7.1%

Cn1c2ccccc2c2c3c(ccc21)C(=O)c1ccccc1C3=O
inactive: [1] 6.85% | [2] -3.9% | [3] 7.15% | [4] -62.6% | [5] 8.2% | [6] -2.5%

Nc1nnc2nc(CC(=O)c3ccccc3[N+](=O)[O-])c(CC(=O)c3ccccc3[N+](=O)[O-])nn12
inactive: [1] 1% | [2] 6.05% | [3] 18.1% | [4] -13.3% | [5] -27.4% | [6] 8.8%

C[N+](C)(C)C(Cc1ccccc1)Cc1ccccc1
inactive: [1] -27% | [2] 9.95% | [3] -29.9% | [4] -47.1% | [5] -0.7% | [6] 5.65%

COc1ccc2nc(-c3ccccc3)cc(OCC(=O)O)c2c1
inactive: [1] -30.2% | [2] 21.2% | [3] -7.5% | [4] -13.1% | [5] 10.1% | [6] -15.8%

CC1CN(C(=O)OCC23COC4(C)CCC(C)(OC2)N34)CC(C)O1 (stereo unspecified)
inactive: [1] 2.6% | [2] -18% | [3] 6.9% | [4] 13.4% | [5] -0.7% | [6] 5.75%

O=C1CCN2C(=O)CCN12
inactive: [1] 1.1% | [2] -10.2% | [3] 18.7% | [4] 14.8% | [5] 11% | [6] 2.35%

CC(C)(C)C1CC/C(=N\Nc2ccc([N+](=O)[O-])cc2[N+](=O)[O-])C(Cc2ccccc2)C1 (stereo unspecified)
inactive: [1] 11.9% | [2] 21.1% | [3] 19.5% | [4] -26.6% | [5] 16.9% | [6] 0%

CN(C)c1ccc2[nH]cc(C(=O)O)c(=O)c2c1
inactive: [1] 4.15% | [2] 6.6% | [3] 10.3% | [4] -1.05% | [5] 28.8% | [6] 7.35%

OC1CCC(C2C3CCCCC3C3CCCCC3C2C2CCC(O)CC2)CC1 (stereo unspecified)
active: [1] 94.7% | [2] 98.5% | [3] 92.5% | [4] 97.9% | [5] 97.2% | [6] 96.8%

O=C(O)c1cc(Br)cc([N+](=O)[O-])c1
inactive: [1] -9.15% | [2] 15.1% | [3] -14.9% | [4] -49.3% | [5] -16.2% | [6] 21.1%

CCOC(=O)c1c(-c2ccc([N+](=O)[O-])cc2)c(C#N)n(-c2ccccc2)c1C
inactive: [1] -1.25% | [2] 36% | [3] 28.4% | [4] -7.95% | [5] 45.1% | [6] 6.1%

O=C1CSC(c2ccccc2F)N1c1ncccn1 (stereo unspecified)
inactive: [1] -3.2% | [2] -6.8% | [3] 0.75% | [4] -20.8% | [5] 8% | [6] -1.4%

COC1C(O)=C2C(=O)OC(C)(O)/C=C/C=C\C=C/C=C/C(c3ccccc3)NC(=O)/C=C/C=C/C=C/C=C/C2(C)C1O (stereo unspecified)
inactive: [1] -1.7% | [2] -14.1% | [3] 3.3% | [4] 3.55% | [5] -9.3% | [6] 4.5%

O=c1[nH]c2ccc(Cl)cc2[nH]c1=O
inactive: [1] -7.05% | [2] 5% | [3] -10.5% | [4] 0.3% | [5] -1.45% | [6] 0.9%

CCOc1ccc(/C=C2/C(=O)N(/C=C3/C(=O)Oc4ccccc4C3=O)C(=NC(C)=O)N2C)cc1
inactive: [1] 8.75% | [2] -13% | [3] -10.8% | [4] 12.7% | [5] -1.85% | [6] 2.35%

O=C(CCN1C(=O)c2ccccc2C1=O)c1cnc[nH]1
inactive: [1] 13.8% | [2] 16.9% | [3] 13.4% | [4] -4.5% | [5] 2.6% | [6] 10.4%

O=C(O)CC(C(=O)O)=C1CCCCC1
inactive: [1] 11.8% | [2] 13.4% | [3] 0.5% | [4] 8.15% | [5] 8.75% | [6] -0.3%

O=c1cnc(=O)[nH][nH]1
inactive: [1] -12.4% | [2] -17.2% | [3] -7% | [4] -18.1% | [5] 5.7% | [6] -5.4%

Nc1ncnc2c1ncn2CCCCC(=O)O
inactive: [1] -17.1% | [2] -12.2% | [3] -23.6% | [4] -2.1% | [5] -53% | [6] -15.3%

CN(C)S(=O)(=O)c1ccc(N)c([N+](=O)[O-])c1
inactive: [1] -0.2% | [2] 10.7% | [3] -7.75% | [4] -5.05% | [5] 7.55% | [6] 14.3%

CCc1c(Cl)nc(N)nc1Nc1ccc(C)cc1
inactive: [1] -20.7% | [2] -4.8% | [3] -11.2% | [4] -25% | [5] 12% | [6] -6.55%

C=CCC(C)C(=O)NNC(=O)C(C)CC=C (stereo unspecified)
inactive: [1] -11.8% | [2] -9.15% | [3] -1.85% | [4] -13.3% | [5] -12.2% | [6] 11.8%

C[N+](C)(Cc1ccccc1)c1ccccc1
inactive: [1] -3.7% | [2] -6% | [3] -0.15% | [4] -34.9% | [5] 4.1% | [6] -11.2%

CCOC(=O)N1C=NC23C(c4ccccc4)C(c4ccccc4)C12C(=O)N(C)C(=O)N3C (stereo unspecified)
inactive: [1] -1.55% | [2] -9.2% | [3] 0.7% | [4] -26.8% | [5] -8.35% | [6] -30.9%

COc1ccc(C2=C(N)c3cc(OC)ccc3C2=O)cc1
inactive: [1] 41.1% | [2] 12.3% | [3] 33% | [4] -0.3% | [5] 32.1% | [6] -24.8%

CCCCCCCC[C@]1(O)C[C@H]2[C@@H]3CCc4cc(OC)ccc4[C@H]3CC[C@]2(C)[C@H]1O
inactive: [1] -3.45% | [2] -10.7% | [3] -1.15% | [4] 7.1% | [5] -11.2% | [6] 0.5%

COc1ccc(CN2CCCN(Cc3ccc(OC)cc3OC)C2c2ccc(N(C)C)cc2)c(OC)c1
inactive: [1] 39.9% | [2] 14.5% | [3] 21.1% | [4] 3.6% | [5] 15.7% | [6] 12.1%

CCOC(=O)C(=O)NC12CC3CC(CC(C3)C1)C2
inactive: [1] -16.9% | [2] -17.6% | [3] 1.5% | [4] -4.45% | [5] 24.8% | [6] -8.3%

CCOC(=O)c1c(C)c(C)n2c1NC(=O)C2
inactive: [1] -4.5% | [2] -4.6% | [3] -37.5% | [4] -36.8% | [5] -30.6% | [6] -13.9%
